What follows are molecules tested against Follistatin (Homo sapiens) (UniProt P19883) (assay: follistatin binders on small-molecule microarrays, primary screen, biochemical, small-molecule microarray, 635/667 nm fluorescence (AID 1132)). Settings: FST binding, 635 nm fluorescence, higher = more signal.
Chain of Follistatin (Homo sapiens) (P19883 whole entry, looked up): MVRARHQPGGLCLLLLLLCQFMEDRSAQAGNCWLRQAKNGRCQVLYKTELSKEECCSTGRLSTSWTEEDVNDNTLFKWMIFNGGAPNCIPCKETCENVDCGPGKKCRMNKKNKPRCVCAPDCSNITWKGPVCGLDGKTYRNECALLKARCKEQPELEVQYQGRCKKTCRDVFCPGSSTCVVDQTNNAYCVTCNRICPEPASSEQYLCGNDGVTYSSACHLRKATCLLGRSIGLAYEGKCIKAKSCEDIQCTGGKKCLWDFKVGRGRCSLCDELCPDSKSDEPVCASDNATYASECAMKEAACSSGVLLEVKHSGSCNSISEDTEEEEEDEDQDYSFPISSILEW

Compared with COC(=O)[C@@]1(Cc2ccc(OC)cc2)[C@H]2c3cc(C(=O)N4CCCC4)n(Cc4nc5ccccc5[nH]4)c3C[C@H]2CN1C(=O)c1ccccc1, COc1ccc(NC(=O)O[C@H]2[C@H](OC(=O)c3cc4ccccc4[nH]3)[C@@H](OC(=O)c3cc4ccccc4[nH]3)[C@@H](OC)O[C@@H]2CO)cc1 is lower in composite z-score: 0.979 for the first, 0.752 for the second.

Compared with C=C(CCCC)C(=O)CC[C@@H](OC(C)=O)c1ccc(CO)o1, CN(C)CCCCCCNC(=O)[C@@H]1C[C@@H]2C(=O)N3CCC[C@H]3C(=O)N2[C@@H]1c1ccc(O)cc1 is higher in composite z-score: 1.36 for the first, 1.47 for the second.

Compared with O=C1[C@H]2C=C(I)[C@H](C[C@@H]2OCCCCO)[C@@]12CO2, COc1ccc([C@H]2C[C@H]3C(Br)=C[C@@]2(CO)C(=O)[C@]32CO2)cc1 is lower in composite z-score: 0.167 for the first, -0.0737 for the second.

Compared with COCCCNC(=O)[C@@]1(Cc2ccccc2)N=C(c2ccc(OCCCO)cc2)O[C@H]1c1ccccc1CN=[N+]=[N-], COC(=O)[C@]1(Cc2ccccc2)N=C(c2ccc(OCCCO)cc2)O[C@@H]1c1ccccc1N=[N+]=[N-] is higher in composite z-score: 1.3 for the first, 1.36 for the second.

First: C=CCNC(=O)[C@@H]1[C@H]2C(=O)O[C@H](c3ccccc3)[C@H](c3ccccc3)N2[C@H](c2ccc(OCCO)cc2)[C@@]12C(=O)N(C(=O)OCCOC)c1ccc(C#CCNC(N)=O)cc12
Second: COCCOC(=O)N1C(=O)[C@@]2(c3cc(C#CC4(O)CCCCCC4)ccc31)[C@H](C(=O)Nc1nc3ccccc3s1)[C@H]1C(=O)O[C@H](c3ccccc3)[C@H](c3ccccc3)N1[C@@H]2c1ccc(OCCO)cc1
The composite z-score of the first is higher: 1.38 for the first, 1.12 for the second.

Going from CS(=O)(=O)CCOC(=O)C1=CC(CCCO)=CC(c2ccc(CN3CCCC3)cc2)N(Cc2cccc(OC(F)(F)F)c2)C=C1C(=O)OCCS(C)(=O)=O (stereo not given) to O=C(NCCN1CCOCC1)[C@@H]1c2ccccc2C(=O)N(Cc2cc(C(F)(F)F)cc(C(F)(F)F)c2)[C@H]1c1ccc(CO)cc1, the composite z-score falls from 0.962 to -0.48.

First: [N-]=[N+]=Nc1ccccc1C[C@]1(C(=O)NCC(O)CO)N=C(c2ccc(OCCCO)cc2)O[C@H]1c1ccccc1 (stereo not given in full)
Second: [N-]=[N+]=NCc1ccccc1C[C@@]1(C(=O)NCC(O)CO)N=C(c2ccc(OCCCO)cc2)O[C@@H]1c1ccccc1 (stereo not given in full)
The composite z-score of the first is lower: 0.497 for the first, 0.602 for the second.

Compared with C=CCN1C(=O)[C@]2(O[C@H](CCO)[C@@H]([Si](C)(C)c3ccc(OC)cc3)[C@@H]2C)c2cc(N(C=O)c3ccccc3)ccc21, COc1ccc([Si](C)(C)[C@@H]2[C@@H](CC(=O)N3Cc4ccccc4C[C@H]3CO)O[C@]3(C(=O)N(Cc4cccc(N5CCC5=O)c4)c4ccccc43)[C@H]2C)cc1 is higher in composite z-score: -0.193 for the first, 1.22 for the second.

First: Cc1ccc(S(=O)(=O)N2C[C@@H](C(=O)O)[C@H](Sc3ccccc3)C[C@H]2c2ccccc2)cc1
Second: O=C(NCc1ccccc1)[C@@H]1c2ccccc2C(=O)N(C2Cc3ccccc3C2)[C@H]1c1ccc(CO)cc1
The composite z-score of the first is higher: 0.999 for the first, 0.957 for the second.

Compared with C=CC[C@]1(C(N)=O)N=C(c2ccc(OCCCO)cc2)O[C@H]1c1ccccc1, [N-]=[N+]=Nc1ccccc1[C@H]1OC(c2ccc(OCCCO)cc2)=N[C@@]1(Cc1ccccc1)C(=O)N1CCOCC1 is higher in composite z-score: 0.482 for the first, 1.38 for the second.

First: O=C1NC(=O)C2C1C=CC(C(O)c1ccc(-c3ccccc3)s1)N2Nc1ccc(Cl)cc1Cl (stereo not given)
Second: O=C1C2C=CC(C(O)c3ccc(-c4ccccc4)s3)N(Nc3ccccc3)C2C(=O)N1c1ccccc1 (stereo not given)
The composite z-score of the first is lower: 0.833 for the first, 0.899 for the second.

Going from NCCCCCNC(=O)[C@H]1C[C@H]2C(=O)N3CCC[C@H]3C(=O)N2[C@H]1c1ccc(O)cc1 to NCCCCCCNC(=O)[C@H]1C[C@H]2C(=O)N[C@@H](Cc3ccccc3)C(=O)N2[C@H]1c1cccc(OCCO)c1, the composite z-score falls from 1.34 to 1.08.

First: CC(=O)n1cc(C(O)C2C=CC3C(=O)NC(=O)C3N2Nc2ccccn2)c2ccccc21 (stereo not given)
Second: O=C1C2C=CC(C(O)c3c(F)cccc3Cl)N(Nc3ccccc3F)C2C(=O)N1c1ccccc1 (stereo not given)
The composite z-score of the first is lower: 0.242 for the first, 1.09 for the second.

Compared with CO[C@H]1O[C@H](CO)[C@@H](OC(=O)Nc2cccc(F)c2)[C@H](OC(=O)Nc2ccccc2)[C@H]1OC(=O)Nc1ccccc1, CO[C@H]1O[C@H](CO)[C@@H](OC(=O)Nc2ccccc2-c2ccccc2)[C@H](OC(=O)Nc2ccccc2-c2ccccc2)[C@@H]1OC(=O)Nc1ccccc1-c1ccccc1 is lower in composite z-score: 1.35 for the first, 1.2 for the second.

Compared with Cc1c(NC(=O)/C(C#N)=C/c2cccc([N+](=O)[O-])c2)c(=O)n(-c2ccccc2)n1C, CN(C)CCCC[C@@H]1NC(=O)[C@H]2C[C@@H](C(=O)NCCCCCN)[C@@H](c3cccc(OCCO)c3)N2C1=O is higher in composite z-score: 0.7 for the first, 1.38 for the second.

From PubChem BioAssay
